This is part of a sample that, as a whole, favours compounds with a hit. Of some 79,000 tested, about 15% had one in any assay. Calls of active or inactive are those of the source. Cut-off read from the data, not from the text of the source: active = growth inhibition above about 70%; inactive = the rest.
Tests used:
[1] = NCI Yeast Anticancer Drug Screen. Data for the rad52 strain (AID 147);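 note: 0% = growth of vehicle-treated control cultures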; details: S. cerevisiae rad52 mutant growth inhibition, active compounds read high
Outline: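 Read-out: growth inhibition versus vehicle-treated controls. Cells were a DNA repair-deficient yeast strain treated with compounds.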

[2] = NCI Yeast Anticancer Drug Screen. Data for the wt1 strain (AID 149);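 note: 0% = growth of vehicle-treated wt1 cultures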; details: S. cerevisiae wt1 strain (SPY 50644) growth inhibition, active compounds read high
Outline: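 Yeast wt1 strain exposed to compounds; growth inhibition measured relative to vehicle-treated controls.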

[3] = NCI Yeast Anticancer Drug Screen. Data for the rad50EPP+ strain (AID 151);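 note: 0% = growth of vehicle-treated control cultures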; details: S. cerevisiae rad50 mutant strain, active compounds read high
Outline: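 Growth inhibition read against vehicle controls in rad50EPP+ yeast, a strain altered in DNA damage repair, after compound exposure.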

[4] = NCI Yeast Anticancer Drug Screen. Data for the mgt1 strain (AID 153); details: S. cerevisiae mgt1 mutant growth inhibition, active compounds read high
Outline: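 mgt1 yeast grown with test compound; read-out is growth inhibition versus vehicle-treated cultures.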

[5] = NCI Yeast Anticancer Drug Screen. Data for the rad50 strain (AID 155);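 note: 0% = growth of vehicle-only cultures of the same strain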; details: S. cerevisiae rad50 strain growth inhibition, active compounds read high
Outline: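 Yeast carrying a defined DNA repair defect were exposed to test compounds, and growth was compared with vehicle-treated controls to give percent inhibition.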

[6] = NCI Yeast Anticancer Drug Screen. Data for the mec2-1 strain (AID 157); details: S. cerevisiae mec2-1 strain, active compounds read high
Outline: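 Yeast mec2-1 mutant treated with compound. Readout: growth inhibition vs vehicle controls.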

[7] = NCI Yeast Anticancer Drug Screen. Data for the sgs1 mgt1 strain (AID 161);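 note: 0% = growth of cultures given vehicle only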; details: S. cerevisiae sgs1 mgt1 strain, active compounds read high
Outline: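 Genetically altered yeast, compound exposure, growth inhibition relative to vehicle.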

[8] = NCI Yeast Anticancer Drug Screen. Data for the CLN2oe strain (AID 163);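 note: 0% = growth of vehicle-only control cultures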; details: S. cerevisiae CLN2oe strain, active compounds read high
Outline: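 Read-out: yeast growth inhibition, expressed relative to vehicle-only controls. The strain bears an engineered cell-cycle alteration.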

[9] = NCI Yeast Anticancer Drug Screen. Data for the cln2 rad14 strain (AID 165);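 note: 0% = growth equal to vehicle treated cultures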; details: S. cerevisiae cln2 rad14 strain, active compounds read high
Outline: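 cln2 rad14 yeast strain; compound exposure; growth inhibition read vs vehicle controls.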

[10] = NCI Yeast Anticancer Drug Screen. Data for the bub3 strain (AID 167); details: S. cerevisiae bub3 mutant strain, active compounds read high
Outline: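 Compounds were applied to a genetically altered yeast strain carrying a cell-cycle control defect. Growth inhibition was scored against vehicle-treated controls.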

[11] = NCI Yeast Anticancer Drug Screen. Data for the wt2 strain (AID 169);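 note: 0% = growth of vehicle-treated yeast cultures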; details: S. cerevisiae wt2 strain growth inhibition, active compounds read high
Outline: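 Read-out: growth inhibition versus vehicle-treated control cultures after compound exposure of the yeast strain.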

[12] = NCI Yeast Anticancer Drug Screen. Data for the mlh1 strain (AID 171);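 note: 0% = growth of vehicle-treated control cultures of the same strain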; details: S. cerevisiae mlh1 strain growth inhibition, active compounds read high
Outline: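 Read-out: growth inhibition versus vehicle controls. Strain: engineered yeast with a defined DNA repair or cell cycle defect, compound-treated.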

[13] = NCI Yeast Anticancer Drug Screen. Data for the sgs1 strain (AID 173);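 note: 0% = growth of vehicle-only control cultures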; details: S. cerevisiae sgs1 mutant, active compounds read high
Outline: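 Read-out: yeast growth inhibition relative to vehicle controls, following compound exposure of a strain with a defined DNA repair/cell cycle alteration.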

[14] = NCI Yeast Anticancer Drug Screen. Data for the mlh1 rad18 strain (AID 175); details: S. cerevisiae mlh1 rad18 strain growth inhibition, active compounds read high
Outline: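 Yeast w/ defined DNA-repair lesions; compound exposure; growth vs vehicle controls → % inhibition.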

[15] = NCI Yeast Anticancer Drug Screen. Data for the rad18 strain (AID 177); details: S. cerevisiae rad18 mutant growth inhibition, active compounds read high
Outline: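 Readout: growth inhibition vs vehicle controls. Cells: genetically altered yeast strain, DNA repair defect.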

[16] = at 5.0 µM (retest, dose inferred, filed as 0.5)
[17] = at 50.0 µM (retest, dose inferred, filed as 5.0)

Measured: growth inhibition

COc1ccc2nc(CCc3ccccc3)ccc2c1
inactive: [1]; at 1.2 µM -18% | [1]; at 3.7 µM -25% | [1]; at 11.0 µM -14% | [1]; at 33.0 µM -7% | [2]; at 1.2 µM -5% | [2]; at 3.7 µM -7% | [2]; at 11.0 µM -1% | [2]; at 33.0 µM -7% | [3]; at 1.2 µM -7% | [3]; at 3.7 µM -9% | [3]; at 11.0 µM 11% | [3]; at 33.0 µM 26% | [3]; at 100.0 µM 34% | [4]; at 1.2 µM -9% | [4]; at 3.7 µM -7% | [4]; at 11.0 µM -6% | [4]; at 33.0 µM -5% | [4]; at 100.0 µM 35% | [5]; at 1.2 µM -20% | [5]; at 3.7 µM -21% | [5]; [16] -6% | [5]; at 11.0 µM -27% | [5]; at 33.0 µM -8% | [5]; [17] 55% | [5]; at 50.0 µM 69.3% | [6]; at 1.2 µM -7% | [6]; at 3.7 µM -5% | [6]; [16] -7% | [6]; at 11.0 µM -8% | [6]; at 33.0 µM -11% | [6]; at 100.0 µM 50% | [7]; [16] 5% | [8]; at 1.2 µM -12% | [8]; at 3.7 µM -13% | [8]; at 11.0 µM -18% | [8]; at 33.0 µM -16% | [8]; at 100.0 µM 20% | [9]; [16] -6% | [9]; [17] -1% | [9]; at 50.0 µM -7.95% | [10]; at 1.2 µM -6% | [10]; at 3.7 µM 6% | [10]; [16] 14% | [10]; at 11.0 µM 12% | [10]; at 33.0 µM 34% | [11]; at 1.2 µM 5% | [11]; at 3.7 µM 4% | [11]; at 11.0 µM 20% | [11]; at 33.0 µM 39% | [12]; at 1.2 µM -15% | [12]; at 3.7 µM -10% | [12]; at 11.0 µM -12% | [12]; at 33.0 µM -14% | [13]; at 1.2 µM -24% | [13]; at 3.7 µM -17% | [13]; at 11.0 µM -3% | [13]; at 33.0 µM 21% | [14]; [16] -6% | [14]; at 50.0 µM 30.9% | [15]; at 1.2 µM -11% | [15]; at 3.7 µM -12% | [15]; at 11.0 µM -13% | [15]; at 33.0 µM -19%
active: [1]; at 100.0 µM 96% | [2]; at 100.0 µM 96% | [5]; at 100.0 µM 94% | [6]; [17] 81% | [6]; at 50.0 µM 84.7% | [7]; [17] 87% | [7]; at 50.0 µM 84.1% | [10]; [17] 78% | [10]; at 50.0 µM 87.7% | [10]; at 100.0 µM 88% | [11]; at 100.0 µM 99% | [12]; at 100.0 µM 91% | [13]; at 100.0 µM 96% | [14]; [17] 70% | [15]; at 100.0 µM 92%

CC(C)S(=O)(=O)/C=C\S(=O)(=O)C(C)C
active: [1]; at 33.0 µM 75% | [1]; at 100.0 µM 97% | [2]; at 33.0 µM 87% | [2]; at 100.0 µM 98% | [4]; at 100.0 µM 96% | [5]; at 33.0 µM 83% | [5]; [17] 74% | [5]; at 100.0 µM 97% | [6]; at 100.0 µM 93% | [7]; [17] 76% | [7]; at 50.0 µM 72% | [8]; at 100.0 µM 85% | [10]; [17] 81% | [10]; at 100.0 µM 92% | [11]; at 33.0 µM 90% | [11]; at 100.0 µM 99% | [12]; at 100.0 µM 96% | [13]; at 33.0 µM 80% | [13]; at 100.0 µM 98% | [14]; [17] 85% | [14]; at 50.0 µM 82.8% | [15]; at 33.0 µM 78% | [15]; at 100.0 µM 93%
inactive: [1]; at 1.2 µM -5% | [1]; at 3.7 µM -7% | [1]; at 11.0 µM 23% | [2]; at 1.2 µM 1% | [2]; at 3.7 µM 19% | [2]; at 11.0 µM 44% | [3]; at 1.2 µM -1% | [3]; at 3.7 µM -11% | [3]; at 11.0 µM 5% | [3]; at 33.0 µM 26% | [3]; at 100.0 µM 25% | [4]; at 1.2 µM 1% | [4]; at 3.7 µM -5% | [4]; at 11.0 µM 15% | [4]; at 33.0 µM 63% | [5]; at 1.2 µM -5% | [5]; at 3.7 µM -5% | [5]; [16] -138% | [5]; at 11.0 µM 14% | [5]; at 50.0 µM 64.8% | [6]; at 1.2 µM 1% | [6]; at 3.7 µM 2% | [6]; [16] -45% | [6]; at 11.0 µM 7% | [6]; at 33.0 µM 58% | [6]; [17] 69% | [6]; at 50.0 µM 62.8% | [7]; [16] -56% | [8]; at 1.2 µM -6% | [8]; at 3.7 µM -4% | [8]; at 11.0 µM 4% | [8]; at 33.0 µM 28% | [9]; [16] -50% | [9]; [17] -3% | [9]; at 50.0 µM -17.3% | [10]; at 1.2 µM -4% | [10]; at 3.7 µM 1% | [10]; [16] -71% | [10]; at 11.0 µM 5% | [10]; at 33.0 µM 52% | [10]; at 50.0 µM 50.6% | [11]; at 1.2 µM 5% | [11]; at 3.7 µM 15% | [11]; at 11.0 µM 44% | [12]; at 1.2 µM -8% | [12]; at 3.7 µM -1% | [12]; at 11.0 µM 1% | [12]; at 33.0 µM 64% | [13]; at 1.2 µM -5% | [13]; at 3.7 µM -8% | [13]; at 11.0 µM 30% | [14]; [16] -133% | [15]; at 1.2 µM -2% | [15]; at 3.7 µM 5% | [15]; at 11.0 µM 19%

— PubChem BioAssay (NCI)
